Measurements: PubChem BioAssay (Tox21)
Results filed as inconclusive are left out. Unmarked numbers belong to inactive results. The call rests on the fitted dose curve; in most records, active means well fitted inhibition curve with a large enough effect in the signal ratio in the repeat runs (not every such curve was filed as active); inconclusive means weak or mixed curves, or effect the other way; inactive means no such curve, though single readings can be large or run the other way; the % refers to the signal ratio.

These compounds were tested against Vitamin D3 receptor (Homo sapiens) (UniProt P11473) (assay: qHTS assay to identify small molecule antagonists of the vitamin D receptor (VDR) signaling pathway (AID 743223)). Settings: VDR-UAS-bla HEK293T, beta-lactamase FRET ratio, 16 h; series mostly up to 61 µM; activity change, negative = inhibition: at the top concentration.
Excerpt: U.S. Tox21 Program National Center for Advancing Translational Sciences [NCATS] NIH Chemical Genomics Center [NCGC] U.S. Environmental Protection Agency [EPA] National Institutes of Environmental Health Sciences [NIEHS] National Toxicology Program [NTP] U.S. Food and Drug Administration [FDA] Tox21 Assay Overview: The vitamin D receptor (VDR), a member of nuclear hormone receptor superfamily, plays a critical role in calcium homeostasis and bone metabolism. It is also involved in cell differentiation and growth, and thrombogenicity.
Tox21 Assay Protocol Summary: VDR-bla cells were dispensed at 2,000 cells/5 uL of assay medium per well into black wall/clear-bottom 1536-well plates using a Multidrop Combi (Thermo Fisher Scientific, Waltham, MA) dispenser. After the assay plates were incubated at a 37C and 5% CO2 for 4 h, 23 nL of compounds dissolved in DMSO, positive controls or DMSO only was transferred to the assay plate by a Pintool station (Kalypsys, San Diego, CA), followed by addition of 1 uL of 1alpha, 25-Dihydroxy Vitamin D3 (3 nM, final concentration in the wells) using a Bioraptr Flying Reagent Dispenser (FRD) workstation (Beckman Coulter, Indianapolis, IN). The plates were incubated at 37C and 5% CO2 for 16 h, and then 1 uL of LiveBLAzerTM B/G FRET substrate was added using a Bioraptr FRD. The plates were incubated at room temperature for 2 h and fluorescence intensity was measured by an Envision plate reader (PerkinElmer, Shelton, CT).
On the % scale 0 is the no-effect control and ±100 the full control effect.

Chain of Vitamin D3 receptor (Homo sapiens) (P11473 whole entry, looked up): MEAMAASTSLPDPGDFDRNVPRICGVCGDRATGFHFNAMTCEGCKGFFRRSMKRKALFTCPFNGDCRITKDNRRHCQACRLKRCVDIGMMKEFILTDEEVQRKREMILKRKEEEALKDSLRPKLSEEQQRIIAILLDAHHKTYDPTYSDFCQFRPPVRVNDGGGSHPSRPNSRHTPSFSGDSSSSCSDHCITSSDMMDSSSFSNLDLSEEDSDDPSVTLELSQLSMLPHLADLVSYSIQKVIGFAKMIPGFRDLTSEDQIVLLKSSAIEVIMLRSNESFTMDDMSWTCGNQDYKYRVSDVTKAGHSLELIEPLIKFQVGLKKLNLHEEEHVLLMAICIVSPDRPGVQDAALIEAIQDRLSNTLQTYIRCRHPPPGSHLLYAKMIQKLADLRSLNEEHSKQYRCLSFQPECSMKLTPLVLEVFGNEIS

Row | Structure (SMILES) | activity change, negative = inhibition
1 | CCCCCCCCCCCCCCCCCCOCCO | -11.1% [at 28.5 µM]
2 | CCOc1cccc(N)c1 | 6.29%
3 | O=C1CCCCO1 | 0.737%
4 | Cc1cc(-c2ccccc2)nnc1NCCN1CCOCC1 | 3.65%
5 | CC(C)=CCC[C@@](C)(O)[C@H]1CC=C(C)CC1 | 0.741%
6 | CC(=O)C(C)O (stereo not given) | -17.1%
7 | CCCCOC(=O)C(C)O (stereo not given) | 3.01%
8 | CC1(C)Cc2cccc(N)c2O1 | 6.53%
9 | c1ccc(-c2nn[nH]n2)cc1 | 6.33%
10 | C[C@]12CCC(=O)C=C1CC[C@H]1[C@@H]3CC[C@](O)(C(=O)CO)[C@@]3(C)C[C@H](O)[C@@]12F | -0.578%
11 | CC(C)COC(=O)c1ccccc1 | 1.9%
12 | CCCCCC(C)O (stereo not given) | -1.75%
13 | O=C1c2ccccc2C(=O)c2cc(Cl)ccc21 | -12.7% [at 6.95 µM]
14 | CC(=O)c1cc(C)oc1C | -12.3% [at 78.8 µM]
15 | CC(=O)OC1CCCCC1C(C)(C)C (stereo not given) | 9.91%
16 | C=CCN1C[C@H](C(=O)N(CCCN(C)C)C(=O)NCC)C[C@@H]2c3cccc4[nH]cc(c34)C[C@H]21 | 2.87%
17 | CC(C)OC(=O)CCC(=O)OC(C)C | -1.7%
18 | Cc1c(Cl)cccc1Cl | -9.56%
19 | CC(=O)Nc1ccc(OC(=O)c2ccccc2OC(C)=O)cc1 | 12.3%
20 | CC(=O)OC(C)=O | -0.127% [at 78.8 µM]

Row | Structure (SMILES) | activity change, negative = inhibition
21 | CC(=O)O[Si](C)(OC(C)=O)OC(C)=O | 5.64% [at 78.8 µM]
22 | C=CCSSCCC | -2.61%
23 | ONc1ccccc1 | 1.3% [at 78.8 µM]
24 | CCCCCCC1(C)CCC(=O)O1 (stereo not given) | -14.5%
25 | COc1ccc2c(c1)c1c3n2CCN(C)C3=NCC1 | -16.2%
26 | CC(C)CCOC(=O)c1ccccc1 | -9.55%
27 | CC1CC(=O)CC(C)(C)C1 (stereo not given) | -13.1%
28 | CCC(=O)Oc1ccc2c(c1)CC[C@@H]1[C@@H]2CC[C@@]2(C)[C@H]1C[C@@H](OC(=O)CC)[C@@H]2OC(=O)CC | 2.59%
29 | Nc1nnnn1-c1ccccc1 | -18%
30 | CC(=O)CC(=O)OC(C)(C)C | -11.6%
31 | COC(=O)c1cccc(Cl)c1 | -13.2%
32 | CC1(C)O[C@H]2CC(=O)OC[C@]23[C@H]2CC[C@@]4(C)[C@H](c5ccoc5)OC(=O)[C@H]5O[C@]54[C@]2(C)C(=O)C[C@@H]13 | -5.27%
33 | CO[Si](CCCn1c(=O)n(CCC[Si](OC)(OC)OC)c(=O)n(CCC[Si](OC)(OC)OC)c1=O)(OC)OC | 6.48%
34 | C=CCOC(=O)CCCCCC | 7.06%
35 | Cn1c(=O)c2c(ncn2CCO)n(C)c1=O | -13.8%
36 | C[C@H]1[C@@H](c2ccccc2)NC(=O)N1C | -4.51% [at 78.8 µM]
37 | C/C(=C1\CCOC(=O)S1)N(C=O)Cc1cnc(C)nc1N | 5.6%
38 | CC(C)NC(=O)c1ccc(C=O)cc1 | -5%
39 | O=C(O)[C@H](O)c1ccccc1 | -15.8%
40 | O=[N+]([O-])c1c(Cl)cc(Cl)cc1Cl | 14.9%
